Results as given in PubChem BioAssay (NCI).
About 79,000 compounds went through this panel and 15% of them were active in at least one assay; those are over-represented in the sample as a whole. Unmarked numbers belong to inactive results. Activity calls are given as the source filed them. Cut-off read from the data, not from the text of the source: active = growth inhibition above about 70%; inactive = the rest.

Assay: NCI Yeast Anticancer Drug Screen. Data for the rad50 strain (AID 155);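 note: 0% = growth of vehicle-only cultures of the same strain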
Settings: S. cerevisiae rad50 strain growth inhibition; at 50.0 µM; hits give high values
Summary of the method: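 A DNA repair-deficient yeast mutant serves as the test organism; compound-induced growth inhibition is calculated against vehicle-treated cells.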

Row | SMILES | growth inhibition
1 | O=C(CCC(=O)Nc1cc(Cl)ccc1Cl)CC(=O)c1ccc([N+](=O)[O-])cc1 | 10.1%
2 | NC1C2CC3CC1CC(C2)O3 (stereo not given) | -10.8%
3 | O=C(O)C(Br)C(Br)C(=O)Nc1cccc2ccccc12 (stereo not given) | 98.8% (active)
4 | CC(C)[C@@]12O[C@@H]1CC13OC1[C@@H](O)CC[C@@]32O (stereo not given in full) | -16.6%
5 | O=C1C=C(C2CCCCC2)C(=O)c2ccccc21 | 17%
6 | Cc1ccc(N=C(NN(C)C)C(c2ccccc2)c2ccccc2)cc1 | 2.55%
7 | CC(CS(C)(=O)=O)S(=O)(=O)O (stereo not given) | -6.25%
8 | Cc1ccc(N=NN(C)C)cc1 | 2.55%
9 | COc1cc(NC(=O)CCN2CCOCC2)c2ncccc2c1 | 41.6%
10 | FC(F)(F)c1cccc(C2SCc3nc4ccccc4n32)c1 (stereo not given) | -16.4%
11 | O=c1c(Cl)c(Cl)cnn1-c1ccc([N+](=O)[O-])cc1[N+](=O)[O-] | 5.7%
12 | CN(C)/C(=N\N=C(/c1ccc(Cl)cc1)N(C)C)c1ccc(Cl)cc1 | -15.8%
13 | Cc1c(C)c(C)c(CN2CC(=O)c3ccccc3C2=O)c(C)c1C | 18%
14 | C[n+]1nc([O-])oc1-c1ccccc1 | 4.5%
15 | Cc1[nH]c2ccccc2c1-c1cc(-c2cc(-c3c(C)[nH]c4ccccc34)nc(N)n2)nc(N)n1 | -12.9%
16 | COc1cccc(/C=C2\C(=O)N(C(=O)Cc3ccccc3)N=C2C)c1 | 4.3%
17 | OCCOc1ccc(OCCO)cc1 | -2.1%
18 | CCCCNC(C)=O | 4.5%
19 | OC(Cc1cccnc1)(c1ccccc1)c1ccccc1 | -0.3%
20 | COC(=O)C1(CCSc2ccccc2)CCCC1=O (stereo not given) | 29.3%

Row | SMILES | growth inhibition
21 | CCCCN(CCCC)C(=N)c1cccc(OC)c1 | -7.9%
22 | O=[N+]([O-])c1ccc(N/N=C2\C=C(c3ccccc3)C(c3ccccc3)C2)c([N+](=O)[O-])c1 (stereo not given) | -36.3%
23 | S=C(Nc1ccccc1)N1N=C2c3ccccc3CC[C@H]2[C@@H]1c1ccccc1 | -24.3%
24 | CCCCCCCCCCCCCCCCNc1nc(=O)n(C2CC(O)C(COP(=O)(O)OC3CC(n4cc(F)c(=O)[nH]c4=O)OC3CO)O2)cc1F (stereo not given) | -2.05%
25 | COc1cc2c(SCCN(C)C)nc3ccccc3c2c2ccccc12 | 89.9% (active)
26 | C=C(C)CBr | -17.1%
27 | O=C1Cn2c(cc(=O)c3ccccc32)O1 | 37.5%
28 | CC1=CC(=O)C(c2ccccc2)CC1 (stereo not given) | -0.2%
29 | CC(C#N)(CCl)OS(=O)(=O)CCCl (stereo not given) | 37.4%
30 | Cc1ccc(NC(=O)CCC(=O)C2Cc3ccccc3C2=O)cc1C (stereo not given) | -16%
31 | CCOC(=O)c1ccc(NC(=O)Oc2ccc(SC)cc2)cc1 | 8.2%
32 | O=[N+]([O-])Cc1ccc(Cl)cc1 | 4.6%
33 | CCOc1ccc2nc(NC(=O)C(=O)C(C(=O)c3ccccc3F)C3OC(=O)c4ccccc43)sc2c1 (stereo not given) | 10.9%
34 | Nc1cccc2nsnc12 | 3%
35 | CCOC(=O)C[N+]1(C)CCC(O)CC1 (stereo not given) | 3.15%
36 | C/C=C\C(=O)OCC(C)COC(=O)/C=C/C (stereo not given) | 21.7%
37 | O=c1c2ccccc2c2ccccc2n1C(c1ccccc1)c1ccccc1 | -43%
38 | CC(C)C(=O)Nc1ccc([N+](=O)[O-])cc1 | 26.1%
39 | Oc1c2cccc1Cc1cccc3c1OCCOCCOCCOCCOc1c(cccc1Cc1cccc(c1O)C3)C2 | 9.1%
40 | CCN(CC)Cc1ncccc1O | 8.5%

Assay: NCI Yeast Anticancer Drug Screen. Data for the mec2-1 strain (AID 157)
Settings: S. cerevisiae mec2-1 strain, at 50.0 µM, hits give high values
Summary of the method: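 Cells of the genetically defined mec2-1 yeast strain are incubated with test compound. Inhibition of growth is calculated against vehicle-treated controls.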

Row | SMILES | growth inhibition
41 | O=C(CCC(=O)Nc1cc(Cl)ccc1Cl)CC(=O)c1ccc([N+](=O)[O-])cc1 | 28.9%
42 | NC1C2CC3CC1CC(C2)O3 (stereo not given) | -8.1%
43 | O=C(O)C(Br)C(Br)C(=O)Nc1cccc2ccccc12 (stereo not given) | 99.1% (active)
44 | CC(C)[C@@]12O[C@@H]1CC13OC1[C@@H](O)CC[C@@]32O (stereo not given in full) | -1.05%
45 | O=C1C=C(C2CCCCC2)C(=O)c2ccccc21 | 2.6%
46 | Cc1ccc(N=C(NN(C)C)C(c2ccccc2)c2ccccc2)cc1 | -20.1%
47 | CC(CS(C)(=O)=O)S(=O)(=O)O (stereo not given) | -20.4%
48 | Cc1ccc(N=NN(C)C)cc1 | 3.65%
49 | COc1cc(NC(=O)CCN2CCOCC2)c2ncccc2c1 | 3.6%
50 | FC(F)(F)c1cccc(C2SCc3nc4ccccc4n32)c1 (stereo not given) | 6.6%
51 | O=c1c(Cl)c(Cl)cnn1-c1ccc([N+](=O)[O-])cc1[N+](=O)[O-] | 6.7%
52 | CN(C)/C(=N\N=C(/c1ccc(Cl)cc1)N(C)C)c1ccc(Cl)cc1 | -8.25%
53 | Cc1c(C)c(C)c(CN2CC(=O)c3ccccc3C2=O)c(C)c1C | 13.7%
54 | C[n+]1nc([O-])oc1-c1ccccc1 | 3.05%
55 | Cc1[nH]c2ccccc2c1-c1cc(-c2cc(-c3c(C)[nH]c4ccccc34)nc(N)n2)nc(N)n1 | 8.95%
56 | COc1cccc(/C=C2\C(=O)N(C(=O)Cc3ccccc3)N=C2C)c1 | -30.2%
57 | OCCOc1ccc(OCCO)cc1 | -5.65%
58 | CCCCNC(C)=O | -9.15%
59 | OC(Cc1cccnc1)(c1ccccc1)c1ccccc1 | -40.4%
60 | COC(=O)C1(CCSc2ccccc2)CCCC1=O (stereo not given) | -33%

Row | SMILES | growth inhibition
61 | CCCCN(CCCC)C(=N)c1cccc(OC)c1 | -13.4%
62 | O=[N+]([O-])c1ccc(N/N=C2\C=C(c3ccccc3)C(c3ccccc3)C2)c([N+](=O)[O-])c1 (stereo not given) | 8.95%
63 | S=C(Nc1ccccc1)N1N=C2c3ccccc3CC[C@H]2[C@@H]1c1ccccc1 | -37.9%
64 | CCCCCCCCCCCCCCCCNc1nc(=O)n(C2CC(O)C(COP(=O)(O)OC3CC(n4cc(F)c(=O)[nH]c4=O)OC3CO)O2)cc1F (stereo not given) | -6.05%
65 | COc1cc2c(SCCN(C)C)nc3ccccc3c2c2ccccc12 | 92.3% (active)
66 | C=C(C)CBr | -7.55%
67 | O=C1Cn2c(cc(=O)c3ccccc32)O1 | 13.6%
68 | CC1=CC(=O)C(c2ccccc2)CC1 (stereo not given) | -5.65%
69 | CC(C#N)(CCl)OS(=O)(=O)CCCl (stereo not given) | 21.4%
70 | Cc1ccc(NC(=O)CCC(=O)C2Cc3ccccc3C2=O)cc1C (stereo not given) | -7.55%
71 | CCOC(=O)c1ccc(NC(=O)Oc2ccc(SC)cc2)cc1 | -5.25%
72 | O=[N+]([O-])Cc1ccc(Cl)cc1 | 18.4%
73 | CCOc1ccc2nc(NC(=O)C(=O)C(C(=O)c3ccccc3F)C3OC(=O)c4ccccc43)sc2c1 (stereo not given) | 9%
74 | Nc1cccc2nsnc12 | -36.6%
75 | CCOC(=O)C[N+]1(C)CCC(O)CC1 (stereo not given) | 26.1%
76 | C/C=C\C(=O)OCC(C)COC(=O)/C=C/C (stereo not given) | 15.9%
77 | O=c1c2ccccc2c2ccccc2n1C(c1ccccc1)c1ccccc1 | -4.9%
78 | CC(C)C(=O)Nc1ccc([N+](=O)[O-])cc1 | 4.2%
79 | Oc1c2cccc1Cc1cccc3c1OCCOCCOCCOCCOc1c(cccc1Cc1cccc(c1O)C3)C2 | 12.8%
80 | CCN(CC)Cc1ncccc1O | -15.8%
